# Screening results from PubChem.
# HTT cytoprotect: protects HTT-Q103 PC12 cells, measured by ATP; PC12 HTT-Q103 induced, cytoprotection, ATP luminescence, 40 h; Potency, µM (top dose mostly 56.4 µM), for inactives: cytoprotection (ATP increase), usual class: activators; 230,000 tested, 0.14% active; AID 1471; further: % of control where 0% means no effect; nearly all actives have a fitted effect of over 45% in size
#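 PC12 cells with ecdysone-inducible HTT exon 1 Q103-GFP, induced with 100 nM tebufenozide and co-treated with library compounds in a dose series (1536-well, 1500 cells/well). Cytoprotection read as ATP content by ATPlite luminescence.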
# Lamin A splicing: modulators of lamin A splicing | 200,000 tested, 0.01% active | HeLa LMNA splicing GFP/RFP minigene ratio, 48 h | Potency, µM (series often up to 46.1 µM), inactives show at the top dose ratio change, negative = inhibition, hits mostly inhibitors | AID 1487; active means well fitted inhibition curve with a large enough effect in the signal ratio, with a control signal flat, not every such curve was filed as active; inconclusive means small, poorly fitted or top-dose-only effect, or effect the other way, or a change in a side signal; the % refers to the signal ratio; further: on the % scale 0 is the no-effect control and ±100 the full control effect
#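 Read-out is the ratio of GFP to DsRed2 object intensity, acquired by 488 nm laser-scanning cytometry on HeLa lamin A-EGFP minigene reporter cells. Compound incubation 48 hrs at 37 °C in Opti-MEM with 2% FBS; DMSO 0.5% final.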
# NPSR antagonist: blocks cAMP signaling of the human neuropeptide S receptor; CHO-NPSR cells, cAMP TR-FRET, antagonist mode; Potency, µM (series often up to 38.3 µM), inactives show at the top dose activity change, negative = inhibition, actives largely listed as inhibitors; 220,000 tested, 1% active; Q6W5P4; further: on the % scale 0 is the no-effect control and ±100 the full control effect; nearly all actives have a fitted effect of over 50% in size
# Target sequence (Q6W5P4 whole entry, looked up): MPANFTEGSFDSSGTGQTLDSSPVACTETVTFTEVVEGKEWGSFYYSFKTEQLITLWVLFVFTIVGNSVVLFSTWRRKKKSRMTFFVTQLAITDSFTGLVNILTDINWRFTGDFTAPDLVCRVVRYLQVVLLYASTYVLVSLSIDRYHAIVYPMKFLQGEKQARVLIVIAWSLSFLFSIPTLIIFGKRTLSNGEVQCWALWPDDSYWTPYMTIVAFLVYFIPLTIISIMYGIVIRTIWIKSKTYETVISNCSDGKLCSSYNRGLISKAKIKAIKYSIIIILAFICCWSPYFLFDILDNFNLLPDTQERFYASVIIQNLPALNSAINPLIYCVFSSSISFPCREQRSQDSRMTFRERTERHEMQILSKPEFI
# HTT aggregate: mutant huntingtin aggregation inhibition. PC12 HttQ103-GFP aggregates, Acumen cytometry, 40 h. Potency, µM (series often up to 46.1 µM), without a hit: at the top dose activity change, negative = inhibition, actives largely listed as inhibitors. 220,000 tested, 1.1% active. AID 1688; further: on the % scale 0 is the no-effect control and ±100 the full control effect; nearly all actives have a fitted effect of over 60% in size
#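 Ecdysone-promoter PC12 model expressing HTT exon 1 Q103 fused to GFP, induced by tebufenozide at 100 nM final. Compounds titrated; aggregates sized 1–25 µm scored on a 488 nm laser cytometer.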
# Epigenetic derep: derepresses silenced GFP reporter in murine cells. murine LDR cells, GFP reporter derepression, 30 h. Potency, µM (series often up to 53.9 µM), without a hit: at the top dose GFP activation, actives largely listed as activators. 280,000 tested, 0.2% active; further: % of control where 0% means no effect; nearly all actives have a fitted effect of over 60% in size
#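 GFP-positive cell count by laser-scanning cytometry (objects 20–120 um) after 30 h, 37 C compound exposure of murine LDR cells; reporter is CMV-GFP integrated at a silenced locus, inducible by HDAC or DNMT inhibitors.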
# * hit, by the source's call; ? = inconclusive; . = no result shown; ! = a repeat was not active; [ ] = dose if it differs, or a comment. Sampled rows, rich in hits. Any-hit rate of the full collection: about 1.5%. Unless noted, the call rests on the fitted dose curve; in most records, active means well fitted curve in the direction sought with a large enough effect; inconclusive means small, poorly fitted or top-dose-only effect, or another doubt; inactive means no such curve, though single readings can be large; an effect the other way counts as inactive or inconclusive. Potency means the concentration at half of the fitted maximal effect.
SMILES,HTT cytoprotect,Lamin A splicing,NPSR antagonist,HTT aggregate,Epigenetic derep
CCN1CCN(c2c(/C=C3\SC(=S)N(Cc4ccco4)C3=O)c(C)c(C#N)c(=O)n2C)CC1,10.7%[10 µM],.,-21.3%,20.4%[9.22 µM],7.08µM*
Cc1cccc(OCc2ccc(-c3nc(C#N)c(NCCN(C)C)o3)o2)c1,.,4.0%[46 µM],.,.,-3.2%
CCOC(=O)C1CCN(c2nc3c(S(=O)(=O)c4ccccc4)nnn3c3ccc(Cl)cc23)CC1,.,.,.,.,1.4%
O=C(O)c1ccc(S(=O)(=O)NC2CCCc3ccccc32)cc1 (configuration not stated),-2.9%,8.6%,-1.1%[46.1 µM],20.5%,0.8%
COc1cc(/C=C2\C(=O)ON=C2c2ccccc2)cc(Cl)c1O,.,-4.8%[46 µM],7.94µM*,7.2%,-0.4%
Cc1cc(Nc2cccc(Cl)c2)nc2ccc(NC(=O)c3ccc(F)cc3Cl)cc12,.,-24.5%[46 µM],.,.,0.8%
COc1ccc(CCn2c(C)cc(C(=O)CSc3nc(N)cc(=O)[nH]3)c2C)cc1,-59.4%,1.2%,-15.6%[46.1 µM],7.08µM*,-1.1%
Cc1ccc(C)c(NC(=O)C2CCN(S(=O)(=O)c3c(C)noc3/C=C/c3cccs3)CC2)c1,.,.,.,.,-0.8%
N[C@H](C(=O)O)c1cccc(O)c1,-43.7%,.,.,.,2.9%
CC(C(=O)N(C)Cc1ccccc1)N1CCN(C/C=C/c2ccccc2)CC1 (configuration not stated),39.9%[10 µM],8.2%[46 µM],-1.9%,33.1%[9.22 µM],1.1%
CCCCN1C(=O)/C(=C/C=C2/CC(C)(C)CN2C)SC1=S,-4.0%[10 µM],?,-50.3%,-12.7%,14.1µM*
O=C1S/C(=C/c2ccc(N3CCOCC3)o2)C(=O)N1Cc1ccc(F)cc1,-40.4%,5.1%,-18.3%[46.1 µM],13.3%,14.1µM*
Cc1cccc(N(CC(=O)N(C)Cc2ccccc2)S(=O)(=O)c2ccccc2)c1C,.,.,.,.,-0.9%
CCc1c(C)nc2ncnn2c1NCCc1ccc(OC)c(OC)c1,17.6%[10 µM],?,-12.4%[46.1 µM],10µM*,3.7%
CCOc1ccccc1NC(=O)Cn1c(=O)n(Cc2ccccc2)c(=O)c2cccnc21,.,.,.,.,4.1%
O=S(=O)(Nc1cc(Sc2ncn[nH]2)c(O)c2ccccc12)c1ccccc1,-208.9%,.,-9.6%,4.47µM*,12.4%
CCCN1C(=O)/C(=C/C=C2\N(CC)c3ccccc3C2(C)C)SC1=S,9.0%,10.8%,-6.7%[46.1 µM],2.4%,3.16µM*
CCn1c(O)c(N=NC(=S)NCC2CCCO2)c2ccccc21 (configuration not stated),-62.4%,?,7.94µM*,?,?
COc1ccccc1N1CCN(C(c2cccs2)C(C)NC(=O)c2cccnc2)CC1 (configuration not stated),5.62µM*,?,-4.5%,?,3.9%
C=C(Br)CN(C)CC(=C)Br,-9.5%[10 µM],.,.,.,.
C=CCc1cccc(/C=C/c2cc(=O)c3ccccc3[nH]2)c1O,-88.0%[10 µM],?,-5.8%,3.16µM*,3.5%
COc1ccc(NS(=O)(=O)c2ccc(N/N=C/c3ccc(N4CCOCC4)cc3)c([N+](=O)[O-])c2)cc1,.,3.2%,3.4%,2µM*,-3.0%
Cc1ccc2nc(NCc3ccccc3Cl)c3nnnn3c2c1,.,.,.,.,13.0%
O=C(CCN1CCOCC1)Nc1ccc(F)cc1F,-7.6%[10 µM],.,.,.,.
COC(=O)c1sc2cc(=O)n(-c3cccc(C(F)(F)F)c3)nc2c1O,-0.7%[10 µM],2.3%[46 µM],10µM*,-8.3%,-0.4%
SMILES,HTT cytoprotect,Lamin A splicing,NPSR antagonist,HTT aggregate,Epigenetic derep
CCCc1n[nH]c2c1/C(=N/O)CC(c1ccccc1)C2 (configuration not stated),-10.5%[10 µM],?,-23.6%[46.1 µM],-20.8%,0.9%
O=C(CC(=O)c1cc(Cl)ccc1O)c1ccccc1,4.3%[10 µM],?,?,11.2µM*,4.8%
O=C(O)/C=C\C=C/c1ccc2c(c1)OCO2,-5.8%[10 µM],.,.,.,.
O=[N+]([O-])c1ccccc1CN1CCN(Cc2c[nH]c3ccccc23)CC1,-109.4%,?,-0.1%,8.91µM*,-1.4%
C(=C\c1ccccc1)/CN1CCN(C(c2ccccc2)c2ccccc2)CC1,.,?,12.6µM*!,11.8%,0.1%
O=C(NCc1ccco1)c1cnc2ccccn2c1=O,-9.8%[10 µM],?,-3.4%[46.1 µM],9.4%,0.0%
COCCN1C(=O)/C(=C/c2ccc(N3CCCC3)cc2)SC1=S,-26.5%,.,-21.7%,-13.0%[9.22 µM],3.55µM*
N#CCc1ccc(NC(=O)/C=C/c2ccc([N+](=O)[O-])o2)cc1,-129.1%,?,6.31µM*,?,?
COc1cccc(N2CCN(c3ncnc4c3[nH]c3ccccc34)CC2C)c1 (configuration not stated),-7.9%[10 µM],?,10µM*,11.2µM*,-2.0%
CSc1ccc(/C=c2\s/c(=C\C(=O)C(C)(C)C)n(CC(=O)NCCC3=CCCCC3)c2=O)cc1,9.8%[10 µM],-11.0%,-4.6%,-10.9%,20µM*
O=C1N/C(=C/c2ccc(N3CCOCC3)o2)C(=O)N1c1ccccc1,-14.0%[0.074 µM],?,-37.3%,?,?
Cc1csc(NC(=O)CSc2nnc(-c3ccncc3)n2C)n1,-0.2%,-1.0%,-6.4%[46.1 µM],0.0008µM*,0.9%
Cc1oc(=O)c(NC(=O)c2cccc(Cl)c2)cc1C(=O)c1ccccc1,9.0%,?,7.94µM*,-1.1%,13.4%
Oc1ccc(Cn2c(-c3ccc(O)cc3)nc3ccccc32)cc1,0.2%[10 µM],.,.,.,.
CCc1nnc(NC(=O)CSc2ccc(-c3ccc(F)cc3)nn2)s1,-37.5%,.,-8.6%,12.3%[9.22 µM],-4.6%
O=C(O)c1cccc([N+](=O)[O-])c1,21.6%,.,.,.,.
C=CCN1C(=O)/C(=C\C=C2\N(C)c3ccccc3C2(C)C)SC1=S,-7.8%[10 µM],-3.5%,-45.2%,-17.9%,5.01µM*
COC(=O)Cn1cnc2c(cnn2-c2ccccc2)c1=O,3.0%,.,17.4%,-10.2%,-1.3%
O=S(=O)(Nc1ccc(Cc2ccncc2)cc1)c1ccc(Cl)c(Cl)c1,-60.0%,16.7%,-29.5%[46.1 µM],11.2µM*,-1.1%
CCOC(=S)SCC(=O)Nc1nc(C)c(C)s1,6.4%[10 µM],.,-46.4%,-17.3%[9.22 µM],?
Cc1cc(/C=C2/SC(=S)N(c3ccc([N+](=O)[O-])cc3)C2=O)c(C)n1-c1cccnc1,.,?,-22.5%,3.98µM*,-4.8%
c1ccc(C2=Nn3c(nnc3-c3ccncc3)SC2)cc1,25.1µM*,?,?,10µM*,-1.0%
CCC(=O)/C=C1/Sc2ccc(OC)cc2N1CC,17.6%,13.6%,-15.9%[46.1 µM],-15.1%,0.0%
COc1ccc(CC(N)C(=O)NC2C(CO)OC(n3cnc4c(N(C)C)ncnc43)C2O)cc1 (configuration not stated),-93.7%,.,.,12.6µM*,4.0%
CCc1ccccc1NC(=O)C1=C(C)C(=O)OC12CCCCCC2,.,?,.,.,-1.2%
CCc1nn2c(=O)cc(COC(=O)c3ccccc3NC(=O)c3ccc(C(C)(C)C)cc3)nc2s1,.,5.2%[46 µM],.,.,-6.2%
